The source of these data is PubChem BioAssay (NCI).

Compounds without any hit were thinned out: in the full panel of roughly 79,000, 15% have a hit. Unmarked numbers belong to inactive results. Calls of active or inactive are those of the source. Rule as the data show it: active = growth inhibition above about 70%; inactive = the rest.

A short description of assay [1]: NCI Yeast Anticancer Drug Screen. Data for the rad50 strain (AID 155).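 Also: 0% = growth of vehicle-only cultures of the same strain.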 The conditions noted are these: S. cerevisiae rad50 strain growth inhibition; at 50.0 µM; hits give high values. The method in brief: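 Readout: growth inhibition relative to vehicle-treated cultures. Compound exposure was carried out in a genetically defined yeast strain deficient in DNA damage repair.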

The nature of assay [2]: NCI Yeast Anticancer Drug Screen. Data for the mec2-1 strain (AID 157). The conditions noted are these: S. cerevisiae mec2-1 strain, at 50.0 µM, hits give high values. The method in brief:
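Test agents were screened against the mec2-1 yeast strain, with defined DNA repair or cell cycle alteration. Growth was scored as inhibition against vehicle-only controls.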

Assay [3] in a line: NCI Yeast Anticancer Drug Screen. Data for the sgs1 mgt1 strain (AID 161).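 Also: 0% = growth of cultures given vehicle only.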 The conditions noted are these: S. cerevisiae sgs1 mgt1 strain, at 50.0 µM, hits give high values. The method in brief: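 Mutant yeast exposed to compound; growth scored against vehicle-only wells.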
Assay [4] is described as follows: NCI Yeast Anticancer Drug Screen. Data for the cln2 rad14 strain (AID 165).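 Also: 0% = growth equal to vehicle treated cultures.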 The conditions noted are these: S. cerevisiae cln2 rad14 strain, at 50.0 µM, hits give high values. The method in brief: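 Growth of compound-exposed yeast (cln2 rad14 genotype) measured and expressed as inhibition relative to vehicle.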
Assay [5] in a line: NCI Yeast Anticancer Drug Screen. Data for the bub3 strain (AID 167). The conditions noted are these: S. cerevisiae bub3 mutant strain, at 50.0 µM, hits give high values. Put shortly: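 Readout: yeast growth inhibition, expressed relative to vehicle-only wells. The test organism is a mutant strain from a panel with lesions in DNA repair or checkpoint genes.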
Assay [6] in a line: NCI Yeast Anticancer Drug Screen. Data for the mlh1 rad18 strain (AID 175). The conditions noted are these: S. cerevisiae mlh1 rad18 strain growth inhibition; at 50.0 µM; hits give high values. The method in brief: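 In this whole-cell yeast screen, a strain with altered DNA damage repair is challenged with compound, and its growth is measured against matched vehicle-treated controls.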

Take `CC1=C(C(=O)Nc2ccccc2C)C(c2ccc(Cl)cc2)C(C(=O)Nc2ccccc2C)=C(C)N1`: the growth inhibition in assay [1] was -3.3%; in assay [2], 2.6%; in assay [3] it was -5.2%; in assay [4], 14.4%; in assay [5], -8%; in assay [6], 0%.
As to `CCOC(=O)CCc1cnc[nH]1`, the growth inhibition in assay [1] was -60.5%; in assay [2], -8.95%; in assay [3], -3.05%; in assay [4], -14.1%; in assay [5], -4.55%; in assay [6], -0.75%.
As to `N#Cc1c2c(c(N=P(c3ccccc3)(c3ccccc3)c3ccccc3)n3c1nc1ccccc13)CCCC2`, the growth inhibition is 44.6% in assay [1]; 5.5% in assay [2]; 14.9% in assay [3]; 41.9% in assay [4]; 30% in assay [5]; 26.9% in assay [6].
As for `Cc1nc(-n2nc(-c3ccccc3)cc2-c2ccccc2)sc1C(=O)/C=C/c1ccc(Cl)c(Cl)c1`, the growth inhibition in assay [1] was 53.2%; in assay [2], 4.55%; in assay [3], 6.8%; in assay [4], 21.1%; in assay [5] it was 22.4%; in assay [6], 12.8%.
For `NC(=O)c1ccc2c(ccc3ccccc32)c1`, the growth inhibition in assay [1] was 48.5%; in assay [2], 4.75%; in assay [3], 5.05%; in assay [4], -36%; in assay [5], -1.8%; in assay [6], -2.75%.
As for `CC(=O)NC(CCCCNC(=O)OC(C)(C)C)C(=O)O` (centres undefined), the growth inhibition in assay [1] is -31.9%; in assay [2], -42.2%; in assay [3], -23.2%; in assay [4], 7.45%; in assay [5], -2.85%; in assay [6], -39.1%.
Turning to `C/C(CC(=O)Nc1ccc(NC(=O)/C(C)=N/NS(=O)(=O)c2ccc(C)cc2)cc1)=N\NS(=O)(=O)c1ccc(C)cc1`, the growth inhibition was 16.2% in assay [1]; 2.95% in assay [2]; -12.8% in assay [3]; -6.35% in assay [4]; -0.9% in assay [5]; 27.1% in assay [6].
For the compound `Nc1nnnn1NC(=O)c1ccccc1`, the growth inhibition in assay [1] is -2.1%; in assay [2], -6.8%; in assay [3], -5.35%; in assay [4] it was -11.5%; in assay [5], -6%; in assay [6] it was -11.3%.
In the case of `CCc1cccc(CC)c1NC(=O)c1ccccc1Br`, the growth inhibition in assay [1] is 2.5%; in assay [2], 1.85%; in assay [3], 15.7%; in assay [4], 16.3%; in assay [5], -0.05%; in assay [6] it was 21.2%.
On to `Cc1ccc(C(N)=O)cc1`, for which the growth inhibition in assay [1] is 20%; in assay [2], -8.65%; in assay [3] it was -1.55%; in assay [4] it was -31.1%; in assay [5], 17.9%; in assay [6], 42.1%.
As for `[Fe+2].[Fe+2].c1ccc2c(c1)-c1nc-2nc2[n-]c(nc3nc(nc4[n-]c(n1)c1ccccc41)-c1ccccc1-3)c1cc3c4nc5nc(nc6[n-]c(nc7nc(nc([n-]4)c3cc21)-c1ccccc1-7)c1ccccc61)-c1ccccc1-5`, the growth inhibition in assay [1] was -5.95%; in assay [2] it was -18.9%; in assay [3], -14.2%; in assay [4], -23%; in assay [5], 6.75%; in assay [6], 2.35%.
For the compound `OC1CC2CCC(C1)N2c1ccccc1` (centres undefined), the growth inhibition was 2.35% in assay [1]; 4.95% in assay [2]; 16.6% in assay [3]; -29.9% in assay [4]; 19.1% in assay [5]; 14.3% in assay [6].
Consider `CCOc1cccc2c1N[S@@](=O)S2`, for which the growth inhibition in assay [1] is 4.85%; in assay [2] it was -26.7%; in assay [3] it was 11.5%; in assay [4], 16.2%; in assay [5], 7.8%; in assay [6], 33.6%.
On to `C=CCOC(=O)Oc1ccc(Cl)cc1Cl`, for which the growth inhibition in assay [1] was 9.75%; in assay [2] it was 0.3%; in assay [3], 3.3%; in assay [4], -10.3%; in assay [5], 21.4%; in assay [6], 18.5%.
In the case of `O=C(O)CCS(=O)(=O)CCC(=O)O`, the growth inhibition in assay [1] is -8.4%; in assay [2], 0.8%; in assay [3], -21.4%; in assay [4], -30%; in assay [5], 8.6%; in assay [6] it was 22.8%.
Consider `COC(=O)C1=CO[C@@H](C)[C@@H]2CN3CCc4c([nH]c5ccc(OC)cc45)[C@@H]3C[C@H]12`, for which the growth inhibition in assay [1] was 8.9%; in assay [2], -19.9%; in assay [3], -24.9%; in assay [4], -18.6%; in assay [5] it was -2.9%; in assay [6], -16.4%.
Consider `CC(C)=CC(=O)OC1C2C(C)=CC(=O)C(O)C2(C)C2C3(O)OCC24C(CC(=O)OC14)C(C)C3O` (centres undefined), for which the growth inhibition in assay [1] was 91.6% (active); in assay [2], 92.4% (active); in assay [3], 91.5% (active); in assay [4], 91% (active); in assay [5], 90.8% (active); in assay [6], 91.2% (active).
For the compound `CN1NC(=O)CC1c1ccccc1` (centres undefined), the growth inhibition is 18.9% in assay [1]; -3.65% in assay [2]; -10.8% in assay [3]; 11.1% in assay [4]; 0.25% in assay [5]; 5.45% in assay [6].
For the compound `CC(O)(C(=O)O)c1ccccc1O` (centres undefined), the growth inhibition in assay [1] was -1.1%; in assay [2] it was 1.7%; in assay [3], 2.05%; in assay [4] it was 3.3%; in assay [5], 6.1%; in assay [6], 6.75%.
As for `C[N+]1(C)CCCC(CO)(c2ccccc2)CC1` (centres undefined), the growth inhibition in assay [1] was 10.2%; in assay [2], 13%; in assay [3] it was 3.3%; in assay [4] it was -15.5%; in assay [5] it was 14.9%; in assay [6] it was 7.7%.
As to `Cc1c(C2CC(=O)N(c3ccccc3)C2=O)c2ccccc2n1C` (centres undefined), the growth inhibition in assay [1] is -6.25%; in assay [2], -6%; in assay [3] it was -7.4%; in assay [4] it was -33.7%; in assay [5], 1.85%; in assay [6], -8.25%.
Regarding `COC(=O)c1cc(=O)c2c(=O)[nH]c(=O)[nH]c2[nH]1`, the growth inhibition is -3.65% in assay [1]; -1.25% in assay [2]; 2% in assay [3]; -26.8% in assay [4]; -8.6% in assay [5]; 3.65% in assay [6].
Turning to `C/C(=N/NC(=O)NN)c1cccc(O)c1`, the growth inhibition in assay [1] is 3.1%; in assay [2] it was -11.8%; in assay [3], -16.6%; in assay [4] it was 2.15%; in assay [5], -4.5%; in assay [6], -19.2%.
On to `CN(C)c1ccc(N=Cc2ccc3c(c2)OCO3)cc1`, for which the growth inhibition is -6.65% in assay [1]; 6.3% in assay [2]; -15.3% in assay [3]; -18.1% in assay [4]; -6.1% in assay [5]; -0.05% in assay [6].
On to `COc1cc(N(Cc2ccc3oc(=O)c(-c4ccccc4)nc3c2)Cc2ccc3oc(=O)c(-c4ccccc4)nc3c2)cc(OC)c1OC`, for which the growth inhibition in assay [1] is 29.6%; in assay [2] it was -2.45%; in assay [3] it was 13.5%; in assay [4], -35.1%; in assay [5], 15%; in assay [6], 9.15%.
In the case of `CCC(CCCCCc1ccccc1)(C(=O)O)C(=O)O`, the growth inhibition in assay [1] is -0.7%; in assay [2], 10.8%; in assay [3], 21.7%; in assay [4] it was -55%; in assay [5], -5.2%; in assay [6], -2.95%.
Turning to `c1ccc2c3c(cc(CCc4cc5c(c6ccccc46)CCCC5)c2c1)CCCC3`, the growth inhibition was -9.8% in assay [1]; -18.3% in assay [2]; -5.65% in assay [3]; -16% in assay [4]; -8.9% in assay [5]; -4.2% in assay [6].
On to `COC1OCC2OC3(CCCCC3)OC2C1SCc1ccccc1` (centres undefined), for which the growth inhibition was 8.05% in assay [1]; -9.85% in assay [2]; 10.8% in assay [3]; -7.4% in assay [4]; -10.4% in assay [5]; -5.25% in assay [6].
On to `Oc1ccc(Br)cc1C(=S)N1CCOCC1`, for which the growth inhibition in assay [1] was 9.3%; in assay [2] it was 18.4%; in assay [3], 4.45%; in assay [4], 3.6%; in assay [5] it was -10.1%; in assay [6], 37.2%.
For the compound `COc1ccccc1/C=N\NC(=O)c1ccccc1O`, the growth inhibition in assay [1] was 13.2%; in assay [2], 11.6%; in assay [3], 11.8%; in assay [4], 21.5%; in assay [5], 41%; in assay [6] it was 11.3%.
As for `O=C1CN(Cc2ccc(Cl)cc2)CC(=O)N2CCCN12`, the growth inhibition was 20.8% in assay [1]; 8% in assay [2]; 19.7% in assay [3]; 18.2% in assay [4]; 10.8% in assay [5]; 16.4% in assay [6].
Regarding `COc1ccc(-n2nc3c(ccc4ccccc43)c2N)cc1`, the growth inhibition in assay [1] is 2.8%; in assay [2] it was -8.5%; in assay [3], 16.5%; in assay [4], -2.05%; in assay [5] it was -0.4%; in assay [6], 8.5%.
On to `O=C(NCCCl)Nc1[nH]c(=O)ncc1Cl`, for which the growth inhibition was -12.2% in assay [1]; -13.2% in assay [2]; -16.5% in assay [3]; -30.6% in assay [4]; -12.4% in assay [5]; -3.15% in assay [6].
As to `CC1(O)CCC2(CCC(C)(O)CC2=O)C(=O)C1` (centres undefined), the growth inhibition in assay [1] is -7.85%; in assay [2] it was -9.75%; in assay [3] it was -0.45%; in assay [4], -2.35%; in assay [5], -12.6%; in assay [6], -14.7%.
On to `O=C1/C(=C/c2ccc(O)cc2)CCC/C1=C\c1ccc(O)cc1`, for which the growth inhibition is 3.9% in assay [1]; 1.85% in assay [2]; 5.2% in assay [3]; 23.1% in assay [4]; -7.05% in assay [5]; 1.45% in assay [6].
Take `Cc1ccccc1N(CC1CO1)CC1CO1` (centres undefined): the growth inhibition in assay [1] was 10.2%; in assay [2] it was -18.1%; in assay [3], -20.8%; in assay [4] it was -19%; in assay [5], -0.8%; in assay [6], -3.25%.
Take `O=[N+]([O-])c1c(O)c2nonc2c2nn(-c3ccccc3)nc12`: the growth inhibition was 1.7% in assay [1]; 15% in assay [2]; 55.4% in assay [3]; 25.8% in assay [4]; -15.7% in assay [5]; -15.4% in assay [6].
On to `CC(C)NC(=O)c1ccccc1S(=O)c1ccccc1C(=O)NC(C)C`, for which the growth inhibition in assay [1] is -16.4%; in assay [2], 3.45%; in assay [3], 8.15%; in assay [4] it was 11.3%; in assay [5] it was 5.05%; in assay [6], 7.25%.
`CC12CC3C(CC1SCC(=O)O2)C3(C)C` (centres undefined): the growth inhibition in assay [1] was -27.2%; in assay [2] it was -1.1%; in assay [3], -44.8%; in assay [4] it was 1.4%; in assay [5], -25.1%; in assay [6], -26.2%.
